Screens from PubChem.
ALDH1A1 block = qHTS Assay for Inhibitors of Aldehyde Dehydrogenase 1 (ALDH1A1); Purified ALDH1A1, NADH fluorescence, propionaldehyde substrate; actives 7.3% (n = 220,000); Potency, µM (titrated, usually from 75.3 µM), inactives show at the highest dose activity, negative = inhibition, usual class: inhibitors; Aldehyde dehydrogenase 1A1 (Homo sapiens), P00352;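 also: potency is read from the fitted curve at half-maximal effect; plate controls were no enzyme wells and a reference inhibitor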
PNC assembly inh = High Content Assay for Compounds that inhibit the Assembly of the Perinucleolar Compartment; PC3M PTB-GFP, PNC prevalence imaging, 16 h; active compounds read low; activity change (PNC), negative = inhibition, % at 10 µM; actives 3.1% (n = 140,000); AID 2417, 2010;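 active = readout at or below -70, meaning at least 70% loss of cells showing the perinucleolar compartment, a nuclear body marking cancer cells; inconclusive = readout between -30 and a set limit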;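 also: plate controls were DMSO wells for no effect and camptothecin positive control wells for full effect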
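PC3M cells stably expressing PTB-GFP, 750–1000 cells/well, treated 16 h at 37 °C with compound (23 nl of library stock), in duplicate. After paraformaldehyde fixation and Hoechst stain, imaged at 20x; PNC prevalence scored by image analysis.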
HPGD block = qHTS Assay for Inhibitors of HPGD (15-Hydroxyprostaglandin Dehydrogenase) | purified HPGD, NADH fluorescence kinetic, PGE2 substrate | 15-hydroxyprostaglandin dehydrogenase [NAD(+)] (Homo sapiens), P15428 | AID 894, 2007 | actives 4.3% (n = 150,000) | Potency, µM, without a hit: at the highest dose activity change, negative = inhibition, most hits filed as inhibitors; also: potency is read from the fitted curve at half-maximal effect
Target sequence (P15428 whole entry, looked up): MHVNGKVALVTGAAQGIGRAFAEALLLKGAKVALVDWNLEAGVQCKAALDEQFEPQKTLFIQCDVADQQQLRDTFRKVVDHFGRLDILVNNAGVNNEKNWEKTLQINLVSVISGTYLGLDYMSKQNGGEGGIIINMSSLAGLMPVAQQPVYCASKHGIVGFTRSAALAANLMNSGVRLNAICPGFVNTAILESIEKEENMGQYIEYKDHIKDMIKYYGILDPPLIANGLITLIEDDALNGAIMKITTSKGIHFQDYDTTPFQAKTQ
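20 nM HPGD preincubated 15 min at room temperature with compound in 50 mM Tris-HCl pH 8, 0.01% Tween 20. Started with 1 mM NAD+ and 30 uM prostaglandin E2; NADH fluorescence (360/450 nm) read 5 times over 30-s intervals, last minus first.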
An asterisk follows results filed as active; ? = inconclusive; nt = no result shown; [ ] = another dose, or the depositor's remark. An excerpt weighted towards active compounds, which were near 11% of everything screened. Unless noted, calls follow the shape of the dose curve; as a rule, active = well fitted inhibition curve with a large enough effect (not every such curve was filed as active); inconclusive = small, poorly fitted or top-dose-only effect, or another doubt; inactive = no such curve, though single readings can be large or run the other way. Unless noted, % is scaled to controls: 0 for no effect and ±100 for the full control effect.

SMILES	ALDH1A1 block	PNC assembly inh	HPGD block
CC(C)(C)N=C1NN=C(c2cc3ccccc3o2)CS1	22.4µM*	0.3	nt
CC(C)=CCCC1(C)C=Cc2c(c(C)cc3c2[nH]c2ccccc23)O1 (stereo not given)	10.3%	nt	-7.7%
O=C(Nc1ccccc1C(=O)NC(Cc1ccc(O)cc1)C(=O)O)c1ccccc1 (stereo not given)	-6.3%	nt	nt
O=C(O)[C@H]1NCCC[C@H]1C(=O)O	-3.7%	nt	-12.9%
O=C(O)c1cccc(NC(=O)C2CC(=O)N(Cc3ccccc3)C2)c1 (stereo not given)	7.3%	18.8	-6.2%
Cc1ccn2c(C(=O)NN=C3CCN(C)CC3)c(C)nc2c1	2.24µM*	nt	nt
O=C(Nc1ccc(S(=O)(=O)NC2CCCCC2)cc1)c1ccc(Br)o1	-6.5%	?	14.1µM*
COCCSc1nnc(NC(=O)Cc2cccs2)s1	1.4%	31.6	-20.8%
COc1cc(/C=N/Nc2nc(N3CCCC3)nc(N3CCCC3)n2)ccc1O	5.5%	?	?
Cc1[nH]n(-c2ccccc2)c(=O)c1C(C[N+](=O)[O-])c1ccc(Br)cc1 (stereo not given)	22.4µM*	-8.6	?
Cc1c(C)n(CC(O)CN2C(=O)c3ccccc3S2(=O)=O)c2ccccc12 (stereo not given)	14.1µM*	?	20µM*
CCOC(=O)C1=C(c2ccccc2)NC(=O)NC1c1cc(Cl)c(O)c(OC)c1 (stereo not given)	11.3%	nt	nt
CC(=O)c1cccc(NC(=S)NC(=O)c2ccccc2Cl)c1	?	-29.4	20µM*
CCOC(=O)CN1C(=O)N[C@@H](CCc2ccccc2)[C@@H](C(=O)OC)[C@H]1C	-1.0%[13.5 µM]	nt	-6.8%
CCOC(=O)c1c(C)oc(NC(=O)COc2ccc(Cl)cc2C)c1C#N	?	70.9	31.6µM*
Cc1ccc(S(=O)(=O)N(C)c2ccc(C(=O)N3CCc4ccccc4C3)cc2)cc1	0.6%	nt	nt
C=CCn1c(-c2cccc(S(=O)(=O)N(CC)CC)c2)n[nH]c1=S	2.24µM*	nt	nt
CCn1c(SCC(=O)Nc2ccccc2OC)nnc1-c1cnccn1	10.6%	-16.2	-22.9%
CCOc1ccc(-n2nc3c(=O)n(CCN4CCCCC4)nc(C)c3c2C)cc1	?	36.9	?
CCCCC/C=C\C/C=C\C/C=C\CCCCC(N)=O	7.5%	nt	-7.2%
Cc1ccccc1Cn1cc(NC(=O)COc2ccccc2)cn1	?	?	-23.9%
CCN1CC2CCCC3(C1)C(=O)NC1(CCCCC1)N=C23 (stereo not given)	31.6µM*	34.5	-9.8%
COc1ccc2nc(SCC(N)=O)[nH]c2c1	1.1%	-18.8	-9.2%
Cc1ccccc1NC(=O)c1c(F)c(F)c(F)c(F)c1F	6.2%	-9.1	-5.6%
CCCn1nnc(NC(=O)c2cc(Br)cc(Br)c2OC)n1	11.2µM*	-119.0*	nt
SMILES	ALDH1A1 block	PNC assembly inh	HPGD block
O=C(O)C1CCC[C@@H]2[C@@H]3CC(CN12)[C@@H]1CCCCN1C3 (stereo not given in full)	3.4%	nt	-2.9%
CCCCC(=O)Nc1cccc(-c2cn3ccccc3n2)c1	28.2µM*	?	nt
O=[N+]([O-])c1ccccc1/C=C/C=N/Nc1ccc(S(=O)(=O)Nc2ccc(Cl)cc2)cc1[N+](=O)[O-]	-13.9%	nt	nt
Cc1cccc(NC(=O)c2onc3c2CCCC3)n1	22.4µM*	58.3	-17.5%
Cc1cccc(NC(=O)c2ccc(NC(C)c3ccccc3)c([N+](=O)[O-])c2)n1 (stereo not given)	-12.7%	nt	nt
COc1ccccc1NCC(=O)n1nc(C)cc1C	6.1%	nt	nt
CCN(CC)c1ccc(/C=N/N2CCN(c3ccccn3)CC2)cc1	22.4µM*	nt	nt
COC(=O)[C@@]1(Cc2ccc(OC)cc2)[C@H]2c3cc(C(=O)N(C)C)n(Cc4nc5ccccc5[nH]4)c3C[C@H]2CN1C(=O)c1ccccc1	?	nt	-24.9%
COc1ccc(C(=O)NNC(=O)CNC(=O)C2CCCCC2)cc1	-4.2%	nt	nt
Cc1cnc(NC(=O)c2ccc3c(c2)C(=O)N(Cc2ccco2)C3=O)s1	?	-16.4	-8.1%
Cc1cccc(NC(=S)NNC(=S)NC2CCCCC2)c1C	2µM*	nt	nt
COC(=O)NC(C)N1C(=O)C2C3C=CC(C3)C2C1=O (stereo not given)	-3.9%	nt	nt
CCCOc1ccc(C(=O)NCc2ccco2)cc1	-3.0%	-5.2	?
CC1(c2ccccc2)NC(=O)N(CC(=O)Nc2cc(S(=O)(=O)N3CCOCC3)ccc2Cl)C1=O (stereo not given)	16.9%	nt	nt
CCC(c1nnnn1Cc1ccco1)N(Cc1ccccc1OC)Cc1cc2cc(C)ccc2[nH]c1=O (stereo not given)	?	28.2	-14.5%
COC(=O)c1ccccc1NC(=S)NC(=O)COc1ccccc1	?	9.3	-14.7%
N#C/C(=C(/O)c1ccc(C(=O)c2ccccc2)cc1)c1nc2ccccc2[nH]1	15.2%	nt	nt
CC(=O)Nc1sc2c(c1C(c1ccc(Cl)cc1)N1CCOCC1)CCCC2 (stereo not given)	-0.4%	-105.8*	3.0%
CC1=C(C(=O)OC(C)C)C(c2cncc(-c3ccc(F)cc3)c2)C(C#N)=C(N)O1 (stereo not given)	?	-26.5	-12.7%
